PubChem BioAssay (NCATS)
Records with an inconclusive call do not appear. Activity calls are given as the source filed them. The call rests on the fitted dose curve; in most records, active means well fitted cell-killing curve with a large enough effect; inconclusive means small, poorly fitted or top-dose-only effect, or effect the other way; inactive means flat fitted curve, though single readings scatter.

system: Tov112D; assay: Primary qHTS to identify gynecologic anti-cancer compounds using libraries of approved drugs and bioactive compounds (AID 1345084); details: Gynecologic cancer cell panel viability, ATPlite luminescence, 48 h; series mostly up to 57.5 µM; activity change, negative = cytotoxicity: at the top concentration; further: nearly all actives have a fitted effect of over 55% in size
Procedure, shortened: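 ATP-based viability (ATPlite), 1,000 cells/well, 16 h pre-incubation, 48 h compound at 37 C, 5% CO2, 15 min RT before read.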
On the % scale 0 is the no-effect control and ±100 the full control effect; potency means the concentration at half of the fitted maximal effect.

Compound	activity change, negative = cytotoxicity	Potency
Nc1nnnn1-c1ccccc1	3.72% (inactive)	–
O=C(O)Cc1ccc(OCCNC[C@H](O)c2ccccc2)cc1	5.49% (inactive)	–
CO[C@@]1(NC(=O)CSC[C@@H](N)C(=O)O)C(=O)N2C(C(=O)O)=C(CSc3nnnn3C)CS[C@@H]21	-0.0189% (inactive)	–
CCOC(=O)OCC/C(SC(=O)OCC)=C(\C)N(C=O)Cc1cnc(C)nc1N	-3.05% (inactive)	–
CCCc1c2oc(C(=O)O)cc(=O)c2cc2c(=O)cc(C(=O)O)n(CC)c12	0.751% (inactive)	–
C[C@H]1NCc2cc(-c3ccc4c(=O)c(C(=O)O)cn(C5CC5)c4c3OC(F)F)ccc21	0.61% [at 25.3 µM] (inactive)	–
CN1C(=O)CC(C)(c2ccccc2)C1=O (stereo not given)	0% (inactive)	–
CC(=O)OC[C@H]1O[C@@H](OC(C)=O)[C@H](OC(C)=O)[C@@H]1OC(C)=O	12.4% (inactive)	–
CC(=O)OCC(=O)[C@@]1(O)CCC2C3CCC4=CC(=O)CC[C@]4(C)C3[C@@H](O)C[C@@]21C (stereo not given in full)	-4.72% (inactive)	–
CC(NN)c1ccccc1 (stereo not given)	-10.4% [at 25.3 µM] (inactive)	–
CN1CCCN=C1/C=C/c1cccs1	-1.94% (inactive)	–
OCCc1ccccc1	-7.08% (inactive)	–
O=C(CCCl)NCCc1ccccc1	10.9% (inactive)	–
Cc1oc(-c2ccccc2)nc1CCC(=O)c1ccc(CC2SC(=O)NC2=O)cc1 (stereo not given)	4.34% (inactive)	–
CN=C(N)NC(=O)Nc1c(C)cccc1C	-1.13% (inactive)	–
CC(=O)Nc1c(I)c(NC(C)=O)c(I)c(C(=O)O)c1I	-1.05% (inactive)	–
CN(C)C(=O)CNC(=O)Cc1ccccc1	9.05% (inactive)	–
CN1CCCN(C(c2ccccc2)c2ccc(Cl)cc2)CC1 (stereo not given)	–	31.6 µM (active)
Cc1cccc(C)c1NC(=O)c1cc(S(N)(=O)=O)c(Cl)cc1O	5.7% (inactive)	–
O=C(O)Cn1cnnn1	0.276% (inactive)	–
